Assay [1] is described as follows: BSK_LPS_PGE2: BioMAP Diversity Plus: LPS Assay for Prostaglandin E2 (PGE2) Biomarker Activity (AID 2283082). Particulars: primary human HUVEC with PBMC; actives raise or lower the signal. In a few lines: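 Compounds were added to the LPS co-culture of endothelium and PBMC, and PGE2 was measured by ELISA after 24 h. Responses in either direction were fitted with DMSO as baseline.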

Read-out in assay [2]: Macrophage colony-stimulating factor (MCSF), CSF1 (gene 1435)
The assay can be described thus: BSK_LPS_MCSF: BioMAP Diversity Plus: LPS Assay for Macrophage colony-stimulating factor (MCSF) Biomarker Activity (AID 2283083). The note with it: primary human HUVEC with PBMC; actives raise or lower the signal. In a few lines:
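Bidirectional fitting against DMSO was applied to M-CSF levels read by ELISA at 24 h post-dose. The system pairs human umbilical vein endothelium with peripheral blood mononuclear cells; parallel SRB staining tracked cytotoxicity.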

Read-out in assay [3]: Tissue Factor, F3 (gene 2152)
Put plainly: BSK_LPS_TissueFactor: BioMAP Diversity Plus: LPS Assay for Tissue Factor Biomarker Activity (AID 2283084). The note with it: primary human HUVEC with PBMC; actives raise or lower the signal. In a few lines:
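Compound was added to an endothelial cell/PBMC co-culture, and after 24 h tissue factor (CD142) was read by ELISA. Gain or loss of signal was fitted against a DMSO baseline, and parallel SRB staining (560 nm) tracked overt cytotoxicity.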

Read-out in assay [4]: Tumor necrosis factor (Homo sapiens) (UniProt P01375)
The assay can be described thus: BSK_LPS_TNFa: BioMAP Diversity Plus: LPS Assay for Tumour Necrosis Factor alpha (TNFa) Biomarker Activity (AID 2283085).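 As to AC50: TNFa protein level quantified by ELISA in the co-culture.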 Particulars: primary human HUVEC with PBMC; actives raise or lower the signal. A digest of the protocol:
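Cells (umbilical vein endothelium plus peripheral blood mononuclear cells) were dosed with chemical, incubated 24 h, then TNFa was quantified by ELISA; values derive from bidirectional fitting with DMSO as baseline.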

Read-out in assay [5]: Vascular cell adhesion molecule 1 (VCAM1), VCAM1 (gene 7412)
Put plainly: BSK_LPS_VCAM1: BioMAP Diversity Plus: LPS Assay for Vascular cell adhesion molecule 1 (VCAM1) Biomarker Activity (AID 2283086). Particulars: primary human HUVEC with PBMC; actives raise or lower the signal. In a few lines:
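Cells are dosed in an LPS-stimulated endothelial/mononuclear co-culture and, after 24 h, VCAM-1 is quantified by ELISA. Activity in either direction is fitted relative to the DMSO negative control.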

Read-out in the next assay: CD38, CD38 (gene 952)
The assay can be described thus: BSK_SAg_CD38: BioMAP Diversity Plus: SAg Assay for CD38 Biomarker Activity (AID 2283087). The note with it: primary human HUVEC with PBMC; actives raise or lower the signal. In a few lines:
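CD38 quantified by ELISA (fluorescence) in a superantigen-activated endothelial cell–PBMC co-culture at 24 h post-dose. Activity fitted in both directions relative to DMSO; parallel SRB and Alamar Blue cytotoxicity read-outs.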

Read-out in the next assay: CD40, CD40 (gene 958)
The assay can be described thus: BSK_SAg_CD40: BioMAP Diversity Plus: SAg Assay for CD40 Biomarker Activity (AID 2283088). Particulars: primary human HUVEC with PBMC; actives raise or lower the signal. In a few lines: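 CD40 is measured by fluorescence ELISA in an endothelial/PBMC primary human co-culture at 24 h post-dose. Fitting is bidirectional, DMSO baseline. Parallel SRB staining (560 nm) flags cytotoxicity.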

Read-out in the next assay: CD69, CD69 (gene 969)
Put plainly: BSK_SAg_CD69: BioMAP Diversity Plus: SAg Assay for CD69 Biomarker Activity (AID 2283089).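 As to AC50: cell surface CD69 protein quantified by ELISA with fluorescence detection.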 Particulars: primary human HUVEC with PBMC; actives raise or lower the signal. In a few lines:
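Primary human vascular co-culture (umbilical vein endothelium with peripheral blood mononuclear cells) exposed to test chemical for 24 h. CD69 levels quantified by fluorescence ELISA; DMSO served as negative control for bidirectional fitting.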

Read-out in assay [6]: Monocyte Chemoattractant Protein-1 (MCP1), CCL2 (gene 6347)
Put plainly: BSK_SAg_MCP1: BioMAP Diversity Plus: SAg Assay for Monocyte Chemoattractant Protein-1 (MCP1) Biomarker Activity (AID 2283090). The note with it: primary human HUVEC with PBMC; actives raise or lower the signal. A digest of the protocol:
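Values derive from bidirectional fitting of ELISA-measured MCP1 against DMSO controls. Readings were taken 24 h after dosing human vascular endothelial cells co-cultured with peripheral blood mononuclear cells under superantigen stimulation.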

Read-out in assay [7]: E-selectin (Homo sapiens) (UniProt P16581)
Put plainly: BSK_SAg_Eselectin: BioMAP Diversity Plus: SAg Assay for Eselectin Biomarker Activity (AID 2283091). The note with it: primary human HUVEC with PBMC; actives raise or lower the signal. In a few lines:
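Cell-surface E-selectin is read by ELISA at 24 h in the SAg co-culture of HUVEC and PBMC. Curves are fitted in both directions relative to DMSO. Parallel SRB total-protein staining tracks overt toxicity.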

Read-out in assay [8]: Monokine induced gamma interferon (MIG), CXCL9 (gene 4283)
Put plainly: BSK_SAg_MIG: BioMAP Diversity Plus: SAg Assay for Monokine induced gamma interferon (MIG) Biomarker Activity (AID 2283092). The note with it: primary human HUVEC with PBMC; actives raise or lower the signal. In a few lines:
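Endothelial cells and PBMC were co-cultured, exposed to test chemicals, and sampled 24 h later. MIG was measured by ELISA, and responses were fitted in both directions relative to DMSO.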

A short description of assay [9]: BSK_SAg_PBMCCytotoxicity: PBMC Cytotoxicity Assessment in the BioMAP Diversity Plus: SAg Assay (AID 2283093).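 Also: PBMC viability measured as Alamar Blue reduction fluorescence at 546/580 nm; fitted both ways against DMSO so a hit may be loss or gain of signal.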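 As to AC50: PBMC superantigen activated with SEB plus TSST-1 one hour after compound addition.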 Particulars: primary human HUVEC with PBMC. In a few lines:
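Alamar Blue reduction (6 h, ex/em 546/580 nm) read after 90 h culture of PBMC pre-dosed 1 h then stimulated with SEB plus TSST-1, 20 ng/mL each. Gain or loss of signal fitted relative to DMSO.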

Read-out in assay [10]: Interleukin-8 (IL8), CXCL8 (gene 3576)
The assay can be described thus: BSK_SAg_IL8: BioMAP Diversity Plus: SAg Assay for Interleukin-8 (IL8) Biomarker Activity (AID 2283094). Particulars: primary human HUVEC with PBMC; actives raise or lower the signal. A digest of the protocol: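 Chemicals were dosed onto a human endothelial–PBMC co-culture, and IL-8 was quantified by ELISA after 24 h. Both increases and decreases were fitted relative to DMSO.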

Assay [11] can be described thus: BSK_SAg_Proliferation: Cell Proliferation Assessment in the BioMAP Diversity Plus: SAg Assay (AID 2283095).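 Also: relative cell number as total protein by SRB absorbance in sub-confluent culture.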 Particulars: primary human HUVEC with PBMC. In a few lines: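 Absorbance of sulforhodamine B at 560 nm reports total protein in a human vascular endothelial/PBMC co-culture after 96 h chemical exposure. Gain or loss of signal is fitted in both directions against DMSO.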

Assay [12] is described as follows: BSK_SAg_SRB: Viability Assessment in the BioMAP Diversity Plus: SAg Assay (AID 2283096).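 Also: cells read one day after compound addition; hits may be either gain or loss of signal compared with DMSO.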 Particulars: primary human HUVEC with PBMC. A digest of the protocol: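 SRB absorbance at 560 nm served as the viability read-out. Cells (HUVEC plus peripheral blood mononuclear cells) were TCA-fixed and stained 24 h post-dosing; activity fitted in both directions against DMSO controls.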

For assay [13], the target named is human CYP2A6, CYP2A6 (gene 1548) (UniProt P11509). The assay can be described thus: NVS_ADME_hCYP2A6: NovaScreen (NVS) CYP450-related Enzyme Activity (ADME) Assay for human CYP2A6 (AID 2283099; active = hit-call score of the fitted dose curve at least 0.9, where 1 is the maximum). In a few lines:
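Compounds screened at 10 uM (duplicate) and, if active, titrated to a 20 uM top concentration against insect-cell-expressed CYP2A6. Loss of fluorescent product signal after 0.5 h, relative to acetonitrile baseline, indicates inhibition.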

The target in assay [14] is human CYP1A1, CYP1A1 (gene 1543) (UniProt P04798). The assay can be described thus: NVS_ADME_hCYP1A1: NovaScreen (NVS) CYP450-related Enzyme Activity (ADME) Assay for human CYP1A1 (AID 2283100; active = hit-call score of the fitted dose curve at least 0.9, where 1 is the maximum). In a few lines: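 Chemicals were first tested in duplicate at 10 uM, and those passing a 30% inhibition threshold were rerun as concentration series topping at 20 uM. Fluorescence read-out of recombinant enzyme turnover after 1 h, relative to acetonitrile.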
Chain of human CYP1A1, CYP1A1 (gene 1543) (P04798 whole entry, looked up): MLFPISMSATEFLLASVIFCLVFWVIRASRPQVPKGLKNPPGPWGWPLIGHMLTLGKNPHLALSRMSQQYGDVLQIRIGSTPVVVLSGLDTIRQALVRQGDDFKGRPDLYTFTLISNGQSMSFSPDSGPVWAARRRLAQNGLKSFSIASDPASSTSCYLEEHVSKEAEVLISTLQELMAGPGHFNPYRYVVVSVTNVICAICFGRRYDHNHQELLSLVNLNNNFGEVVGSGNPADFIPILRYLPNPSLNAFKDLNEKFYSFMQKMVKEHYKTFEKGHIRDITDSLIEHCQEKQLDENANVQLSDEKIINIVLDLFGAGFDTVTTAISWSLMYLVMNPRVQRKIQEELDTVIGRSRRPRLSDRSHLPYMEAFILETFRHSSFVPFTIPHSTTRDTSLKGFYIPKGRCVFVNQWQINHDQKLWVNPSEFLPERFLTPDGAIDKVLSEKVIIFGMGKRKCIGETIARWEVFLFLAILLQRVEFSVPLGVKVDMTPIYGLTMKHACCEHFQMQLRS

For assay [15], the target named is human CYP2B6, CYP2B6 (gene 1555) (UniProt P20813). The assay can be described thus: NVS_ADME_hCYP2B6: NovaScreen (NVS) CYP450-related Enzyme Activity (ADME) Assay for human CYP2B6 (AID 2283101; active = hit-call score of the fitted dose curve at least 0.9, where 1 is the maximum). In a few lines: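 Cell-free recombinant enzyme assay with a fluorogenic substrate; fluorescence intensity read 1 hour after dosing. Loss of signal relative to acetonitrile negative control indicates inhibition. Primary screen run in duplicate at 10 uM, actives then tested in concentration series.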
Chain of human CYP2B6, CYP2B6 (gene 1555) (P20813 whole entry, looked up): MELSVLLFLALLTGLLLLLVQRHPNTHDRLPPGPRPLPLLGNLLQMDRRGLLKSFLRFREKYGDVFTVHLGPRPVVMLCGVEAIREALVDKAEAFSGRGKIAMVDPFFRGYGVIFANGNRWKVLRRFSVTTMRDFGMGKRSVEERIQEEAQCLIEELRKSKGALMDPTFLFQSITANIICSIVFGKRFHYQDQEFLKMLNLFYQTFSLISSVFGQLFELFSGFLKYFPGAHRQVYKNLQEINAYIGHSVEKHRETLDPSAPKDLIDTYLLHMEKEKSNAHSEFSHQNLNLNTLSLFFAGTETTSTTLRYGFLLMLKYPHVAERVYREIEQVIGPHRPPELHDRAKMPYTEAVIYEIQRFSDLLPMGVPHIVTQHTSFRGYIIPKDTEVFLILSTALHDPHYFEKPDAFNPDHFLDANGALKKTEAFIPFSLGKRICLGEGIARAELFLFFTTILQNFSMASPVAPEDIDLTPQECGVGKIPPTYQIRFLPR

In assay [16] the target is human CYP2D6, CYP2D6 (gene 1565) (UniProt P10635). Put plainly: NVS_ADME_hCYP2D6: NovaScreen (NVS) CYP450-related Enzyme Activity (ADME) Assay for human CYP2D6 (AID 2283107; active = hit-call score of the fitted dose curve at least 0.9, where 1 is the maximum). In a few lines: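 Fluorescence readout of recombinant CYP2D6 (insect-cell derived) activity after 1 h incubation with test chemical. Acetonitrile served as baseline, loss-of-signal direction. Single-concentration duplicate screening at 10 uM preceded concentration-response retesting.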
Chain of human CYP2D6, CYP2D6 (gene 1565) (P10635 whole entry, looked up): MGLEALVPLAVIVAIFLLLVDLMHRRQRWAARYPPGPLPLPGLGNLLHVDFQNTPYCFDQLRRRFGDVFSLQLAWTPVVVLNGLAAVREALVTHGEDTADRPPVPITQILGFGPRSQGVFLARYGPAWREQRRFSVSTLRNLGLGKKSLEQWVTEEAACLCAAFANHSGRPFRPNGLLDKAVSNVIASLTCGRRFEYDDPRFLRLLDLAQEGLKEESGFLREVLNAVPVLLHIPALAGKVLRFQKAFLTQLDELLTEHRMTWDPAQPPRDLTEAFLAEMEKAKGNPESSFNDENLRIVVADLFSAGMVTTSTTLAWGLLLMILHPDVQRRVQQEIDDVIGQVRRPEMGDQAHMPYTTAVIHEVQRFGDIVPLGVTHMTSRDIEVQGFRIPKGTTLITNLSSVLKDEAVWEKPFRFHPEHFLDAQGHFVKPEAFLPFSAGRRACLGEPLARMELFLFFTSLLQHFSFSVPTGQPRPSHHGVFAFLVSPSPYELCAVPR

Inconclusive results are not listed. Calls of active or inactive are those of the source. The calls were made as follows, unless noted: active = hit-call score of the fitted dose curve at least 0.9, where 1 is the maximum; inactive = score below 0.9.

Chain of E-selectin (Homo sapiens) (P16581 whole entry, looked up): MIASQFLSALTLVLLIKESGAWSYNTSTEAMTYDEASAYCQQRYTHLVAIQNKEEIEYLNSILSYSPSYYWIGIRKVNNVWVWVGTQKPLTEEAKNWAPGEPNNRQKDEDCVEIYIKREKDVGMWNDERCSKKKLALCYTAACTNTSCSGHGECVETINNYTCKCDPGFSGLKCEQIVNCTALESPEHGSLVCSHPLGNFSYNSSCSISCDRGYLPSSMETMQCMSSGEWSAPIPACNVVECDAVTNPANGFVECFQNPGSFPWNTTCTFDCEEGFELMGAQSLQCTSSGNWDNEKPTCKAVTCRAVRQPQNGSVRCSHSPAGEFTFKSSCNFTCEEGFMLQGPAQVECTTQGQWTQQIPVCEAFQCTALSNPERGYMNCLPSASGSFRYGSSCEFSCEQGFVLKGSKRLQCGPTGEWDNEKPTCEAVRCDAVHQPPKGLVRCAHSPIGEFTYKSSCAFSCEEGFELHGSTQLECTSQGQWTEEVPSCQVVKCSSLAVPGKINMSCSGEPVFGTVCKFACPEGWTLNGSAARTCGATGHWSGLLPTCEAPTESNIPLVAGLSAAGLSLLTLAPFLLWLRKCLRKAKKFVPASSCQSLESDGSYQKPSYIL
Chain of Tumor necrosis factor (Homo sapiens) (P01375 whole entry, looked up): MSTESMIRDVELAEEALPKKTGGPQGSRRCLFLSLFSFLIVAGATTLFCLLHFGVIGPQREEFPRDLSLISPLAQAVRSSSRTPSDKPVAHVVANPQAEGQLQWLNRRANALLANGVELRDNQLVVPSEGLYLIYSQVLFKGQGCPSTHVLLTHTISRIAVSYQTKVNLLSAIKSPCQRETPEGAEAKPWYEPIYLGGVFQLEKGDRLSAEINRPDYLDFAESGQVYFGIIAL
Chain of human CYP2A6, CYP2A6 (gene 1548) (P11509 whole entry, looked up): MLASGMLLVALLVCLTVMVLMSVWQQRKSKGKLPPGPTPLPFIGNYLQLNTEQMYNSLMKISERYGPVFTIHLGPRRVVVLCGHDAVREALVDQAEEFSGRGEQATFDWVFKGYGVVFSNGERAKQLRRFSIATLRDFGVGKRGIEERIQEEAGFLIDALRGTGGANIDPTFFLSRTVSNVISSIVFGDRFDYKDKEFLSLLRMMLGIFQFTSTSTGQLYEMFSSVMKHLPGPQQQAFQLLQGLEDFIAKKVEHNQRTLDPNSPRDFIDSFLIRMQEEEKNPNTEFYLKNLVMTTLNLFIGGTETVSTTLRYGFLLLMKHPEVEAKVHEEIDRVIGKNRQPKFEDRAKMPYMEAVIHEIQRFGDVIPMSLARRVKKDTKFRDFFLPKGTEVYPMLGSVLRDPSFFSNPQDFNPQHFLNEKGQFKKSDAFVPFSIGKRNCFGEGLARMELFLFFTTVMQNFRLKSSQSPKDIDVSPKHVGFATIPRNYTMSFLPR

In general, AC50 refers to the concentration at which the activity in the assay is half-maximal. For the molecule `CCCCCCCCn1sccc1=O`, the AC50 in [1] was 0.857 µM (active); in assay [2] it was 7.58 µM (active); in assay [3], 4.04 µM (active); in assay [4], 1.04 µM (active); in assay [5], 6.97 µM (active); in the assay with CD38, CD38 (gene 952), 7.73 µM (active). Besides, the AC50 with CD40, CD40 (gene 958) was 10.2 µM (active); with CD69, CD69 (gene 969), 10.7 µM (active); in assay [6] it was 11.7 µM (active); in assay [7], 12.8 µM (active); in [8], 14.2 µM (active); in assay [9], 3.84 µM (active). Moreover, the concentration at half-maximal activity (AC50) was 13.4 µM (active) in assay [10]; 1.76 µM (active) in [11]; 20.8 µM (active) in assay [12]; 4.74 µM (active) in assay [13]; 975 nM (active) in assay [15]; 7.91 µM (active) in assay [16]. The call in [14] was inactive.

For `Clc1ccc(C(c2ccc(Cl)cc2)C(Cl)Cl)cc1`, the AC50 in assay [1] was 28.5 µM (active); in assay [2] it was 25.6 µM (active); in assay [3] it was 37.8 µM (active); in [4] it was 31.7 µM (active); in assay [5], 30.5 µM (active); with CD38, CD38 (gene 952), 29.3 µM (active). Moreover, the AC50 with CD40, CD40 (gene 958) was 26.2 µM (active); with CD69, CD69 (gene 969), 29.9 µM (active); in assay [6] it was 34.2 µM (active); in assay [7], 28.9 µM (active); in assay [8] it was 35.6 µM (active); in assay [9], 14.3 µM (active). Besides, the AC50 in assay [10] is 29 µM (active); in assay [11], 11.4 µM (active); in [12] it was 29.5 µM (active).

For `Cc1ccc(N)cc1`, the outcome in assay [1] was “inactive”; in assay [2], “inactive”; in [3] it was “inactive”; in assay [4] it was “inactive”; in assay [5] it was “inactive”; with CD38, CD38 (gene 952), “inactive”. Moreover, the outcome with CD40, CD40 (gene 958) is “inactive”; in the assay with CD69, CD69 (gene 969) it was “inactive”; in assay [6] it was “inactive”; in [7], “inactive”; in assay [8], “inactive”; in [9] it was “inactive”. Besides, the result in [10], in assay [11] and in assay [12] was inactive.
